Test results published in the supplement of paper PMC12350171.
Counter-ions that a name gives are not always drawn.

How the values were obtained:
Conditions in all cases: 20 µM
[1] = tested on: Salmonella enterica typhimurium; assay: growth AUC normalised to DMSO control (fraction of control); higher = less growth inhibition, active = hit call of the paper
Summary of the method: (§1)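 For the AUC endpoint, growth curves were integrated by the trapezoidal rule up to the exponential-to-stationary transition and normalised to DMSO controls on the same plate. The curves came from OD578 readings taken hourly for 24 h, in three biological replicates. Pathogens had been passaged anaerobically twice and inoculated at an OD578 of 0.01 into pre-reduced mGAM plates carrying 20 μM compound and 1% DMSO, sealed with breathable membranes. Medium for Haemophilus parainfluenzae also contained hemin and NAD.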

[2] = tested on: Shigella flexneri; assay: as above
Summary of the method: as §1

[3] = tested on: Vibrio cholerae; assay: as above
Summary of the method: as §1

[4] = tested on: Yersinia pseudotuberculosis; assay: as above
Summary of the method: as §1

[5] = tested on: P. vulgatus RND KO; assay: growth AUC normalised to DMSO control (median) (fraction of control); higher = less growth inhibition, active = hit call of the paper
Summary of the method: (§2)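 For normalised area under the curve, growth curves were truncated at entry into stationary phase, integrated by the trapezoidal rule and divided against vehicle wells on the same plate. The curves came from strains passaged twice overnight without oxygen and then grown in mGAM in 96-well plates at a starting OD578 of 0.01. Each well held an approved-drug library compound at 20 μM with 1% DMSO, and OD578 was read hourly for 24 h in an anaerobic incubator. Values are medians of three biological replicates.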

[6] = tested on: P. vulgatus WT; assay: as above
Summary of the method: as §2

[7] = tested on: S. enterica typhimurium WT; assay: as above
Summary of the method: as §2

[8] = tested on: S. enterica typhimurium tolC KO; assay: as above
Summary of the method: as §2

Measured: growth AUC normalised to DMSO control
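For growth AUC normalised to DMSO control (median) in this document: active when median AUC fell below 0.1.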

O=P(O)(O)C(Cl)(Cl)P(=O)(O)O [Clodronate disodium]
inactive: [1] 0.986 | [2] 0.993 | [3] 0.964 | [4] 0.991 | [5] 1 | [6] 1.01 | [7] 0.997 | [8] 0.986

Cn1c(=O)c2c(ncn2CC(O)CO)n(C)c1=O (configuration not stated) [Diprophylline]
inactive: [1] 0.986 | [2] 0.996 | [3] 0.971 | [4] 1 | [5] 1 | [6] 0.989 | [7] 0.991 | [8] 0.998

Oc1c(I)cc(Cl)c2cccnc12 [Clioquinol]
active: [6] 0.0312
inactive: [1] 1.03 | [2] 0.996 | [3] 1.07 | [4] 1.01 | [5] 0.134 | [7] 1.01 | [8] 0.55

O=C1O[C@H]([C@@H](O)CO)C(O)=C1O [Ascorbic acid]
inactive: [1] 1.02 | [2] 1.07 | [3] 1.02 | [4] 0.989 | [5] 1.05 | [6] 1.04 | [7] 1.01 | [8] 0.997

O=C(O)c1ccccc1OP(=O)(O)O [Fosfosal]
inactive: [1] 0.983 | [2] 0.984 | [3] 0.994 | [4] 0.988 | [5] 1 | [6] 1.02 | [7] 1 | [8] 1.01

NC(N)=Nc1nc(CSCC/C(N)=N/S(N)(=O)=O)cs1 [Famotidine]
inactive: [1] 1 | [2] 0.965 | [3] 0.993 | [4] 0.97 | [5] 1.01 | [6] 1.04 | [7] 1.01 | [8] 0.996

CCCCN1CCCCC1C(=O)Nc1c(C)cccc1C (configuration not stated) [Bupivacaine hydrochloride]
inactive: [1] 1.04 | [2] 0.973 | [3] 0.998 | [4] 0.973 | [5] 1.01 | [6] 0.998 | [7] 0.998 | [8] 0.985

Clc1ccc(C(Cn2ccnc2)OCc2ccsc2Cl)c(Cl)c1 (configuration not stated) [Tioconazole]
inactive: [1] 0.986 | [2] 0.984 | [3] 0.909 | [4] 1.07 | [5] 0.932 | [6] 0.929 | [7] 1 | [8] 0.903

CC(C)(C)NCC(O)c1ccc(O)c(CO)c1 (configuration not stated) [Salbutamol]
inactive: [1] 0.985 | [2] 0.97 | [3] 0.984 | [4] 0.985 | [5] 0.985 | [6] 0.956 | [7] 0.992 | [8] 0.997

CC1(C)O[C@@H]2[C@@H](CO[C@@]3(COS(N)(=O)=O)OC(C)(C)O[C@@H]23)O1 [Topiramate]
inactive: [1] 0.985 | [2] 1.02 | [3] 1.02 | [4] 1.01 | [5] 0.961 | [6] 0.967 | [7] 0.996 | [8] 0.992

CN1CCN(C2=Nc3ccccc3Oc3ccc(Cl)cc32)CC1 [Loxapine succinate]
inactive: [1] 1 | [2] 0.992 | [3] 0.907 | [4] 1.01 | [5] 0.612 | [6] 0.478 | [7] 1.01 | [8] 0.96

CC(C(=O)O)c1ccc(C(=O)c2cccs2)cc1 (configuration not stated) [Suprofen]
inactive: [1] 0.987 | [2] 1.04 | [3] 1.05 | [4] 1.02 | [5] 1.01 | [6] 1.03 | [7] 0.996 | [8] 0.995

Nc1ncn(C2OC(CO)C(O)C2O)c(=O)n1 (configuration not stated) [Azacytidine-5]
inactive: [1] 1.02 | [2] 1.04 | [3] 1.02 | [4] 1.04 | [5] 0.999 | [6] 0.996 | [7] 0.977 | [8] 0.963

O=S(=O)(O)CCS [Coenzyme M]
inactive: [1] 1 | [2] 1.02 | [3] 1.01 | [4] 0.997 | [5] 1.01 | [6] 1.01 | [7] 1.01 | [8] 1

O=C1CC2(CCCC2)CC(=O)N1CCCCN1CCN(c2ncccn2)CC1 [Buspirone hydrochloride]
inactive: [1] 1.01 | [2] 1.08 | [3] 1.04 | [4] 1 | [5] 1.12 | [6] 1.11 | [7] 0.986 | [8] 0.979

CCN(CC)CCCC(C)Nc1c2ccc(Cl)cc2nc2ccc(OC)cc12 (configuration not stated) [Quinacrine dihydrochloride hydrate]
inactive: [1] 0.957 | [2] 0.933 | [3] 1.04 | [4] 0.996 | [5] 1.01 | [6] 0.986 | [7] 0.99 | [8] 0.978

CC(=O)OC[C@H]1O[C@@H]([S-])[C@H](OC(C)=O)[C@@H](OC(C)=O)[C@@H]1OC(C)=O.CCP(CC)CC.[Au+] [Auranofin]
inactive: [2] 1.01 | [6] 0.233 | [7] 0.855 | [8] 0.862
active: [1] 0.877 | [3] 0.67 | [4] 0.672 | [5] 0.00406

CN(C)CCC=C1c2ccccc2C=Cc2ccccc21 [Cyclobenzaprine hydrochloride]
active: [3] 0.866
inactive: [1] 0.98 | [2] 0.955 | [4] 0.998 | [5] 0.933 | [6] 0.936 | [7] 1 | [8] 0.853

COC(=O)Nc1nc2ccc(SC(C)C)cc2[nH]1 [Methiazole]
inactive: [1] 1.01 | [2] 1 | [3] 0.999 | [4] 1.01 | [5] 0.992 | [6] 1.04 | [7] 0.997 | [8] 0.994

CC(=O)Nc1ccc(O)cc1 [Acetaminophen]
inactive: [1] 0.992 | [2] 0.99 | [3] 0.997 | [4] 0.996 | [5] 1.02 | [6] 1.01 | [7] 1 | [8] 0.998

CNCCc1ccccn1 [Betahistine mesylate]
inactive: [1] 0.997 | [2] 0.976 | [3] 0.985 | [4] 1.01 | [5] 1 | [6] 1 | [7] 1.02 | [8] 1.01

Cc1nc2ccccn2c(=O)c1CCN1CCC(C(=O)c2ccc(F)cc2)CC1 [Pirenperone]
inactive: [1] 1.02 | [2] 1.03 | [3] 1.01 | [4] 1 | [5] 1.03 | [6] 1.04 | [7] 1.01 | [8] 0.986

CC1(C)[C@@H](OC(=O)CCC(=O)O)CC[C@]2(C)[C@H]3C(=O)C=C4[C@@H]5C[C@@](C)(C(=O)O)CC[C@]5(C)CC[C@@]4(C)[C@]3(C)CC[C@@H]12 [Carbenoxolone disodium salt]
inactive: [1] 0.992 | [2] 0.939 | [3] 0.971 | [4] 0.978 | [5] 0.967 | [6] 0.976 | [7] 0.997 | [8] 0.987

Cc1cccc(Nc2ccncc2S(=O)(=O)NC(=O)NC(C)C)c1 [Torsemide]
inactive: [1] 1 | [2] 1.04 | [3] 1.01 | [4] 1.01 | [5] 1.04 | [6] 1.05 | [7] 1.01 | [8] 1

CC(=O)c1ccc2c(c1)N(CCCN1CCC(CCO)CC1)c1ccccc1S2 [Piperacetazine]
inactive: [1] 0.971 | [2] 1.05 | [3] 1.03 | [4] 1.01 | [5] 1.01 | [6] 1.02 | [7] 1 | [8] 0.948

CC(C)(O)c1ccccc1CC[C@@H](SCC1(CC(=O)O)CC1)c1cccc(/C=C/c2ccc3ccc(Cl)cc3n2)c1 [Montelukast]
inactive: [1] 1.02 | [2] 1.04 | [3] 1.05 | [4] 1.01 | [5] 0.911 | [6] 0.875 | [7] 1 | [8] 1

C[C@H](O)C(=O)Nc1c(I)c(C(=O)NC(CO)CO)c(I)c(C(=O)NC(CO)CO)c1I [Iopamidol]
inactive: [1] 1.03 | [2] 1.08 | [3] 1.07 | [4] 1.03 | [5] 1.08 | [6] 1.08 | [7] 1.01 | [8] 1.01

N=C(N)NS(=O)(=O)c1ccc(N)cc1 [Sulfaguanidine]
inactive: [1] 1.01 | [2] 0.98 | [3] 1.04 | [4] 1.04 | [5] 1.06 | [6] 1.05 | [7] 0.999 | [8] 1

CNCCCC12CCC(c3ccccc31)c1ccccc12 [Maprotiline hydrochloride]
inactive: [1] 1 | [2] 0.999 | [3] 0.942 | [4] 1.01 | [5] 0.947 | [6] 0.985 | [7] 0.997 | [8] 0.982
